Experimental findings from PubChem BioAssay are described below.

Active and inactive are the calls of the source. Unless noted, how the calls were made is not given here.

For assay [1], the system named is Wnt5a (protein binding on small-molecule microarray). Briefly: small molecules binding Wnt5a protein – biophysical, small-molecule microarray, 635/667 nm fluorescence, primary screen (AID 1142).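 Further: fluorescence read at 667 nm with signal to noise per printed feature.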 The following applies: 635 nm fluorescence, higher = more signal.
Assay [2] can be described thus: ATP-based viability of Huh7 replicon cells – cell-based, CellTiter-Glo luminescence, basal, 48 h, cytotoxicity control for HCV replication inhibitor project, primary screen (AID 1143).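 Further: Huh7 hepatoma cells carrying a hepatitis C replication reporter with no stimulus; test concentration not given here.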 The following applies: higher = more signal, called active from +8 up or from −8 down. Background: A replicon is a self-replicating genome or part of one, used to study replication in cells.

Assay [3] in a line: Pseudomonas biofilm growth suppression – PAO1 strain, BacTiter-Glo luminescence, LB-PBS, primary screen (AID 1144). As to conditions: P. aeruginosa PAO1 biofilm, 12 h, higher = more signal.
A short description of assay [4]: basal CRE-LacZ reporter activity in PC12 – cell-based, unstimulated, primary screen (AID 1145). The following applies: no forskolin, luminescence, 4.5 h, higher = more signal, called active from +8 up or from −8 down.
Assay [5] is described as follows: forskolin-driven CRE-LacZ activity in PC12 – cell-based, CRE-LacZ reporter, forskolin-stimulated, primary screen (AID 1146).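 Further: PC12 cells with 6xCRE LacZ reporter stimulated by forskolin 10 µM; beta-galactosidase reporter signal reflecting CREB driven transcription.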 As to conditions: luminescence, 4.5 h, higher = more signal, called active from +8 up or from −8 down.
The target of assay [6] is Streptavidin (Streptomyces avidinii) (UniProt P22629). Briefly: compounds binding control protein streptavidin – biophysical, small-molecule microarray, 635/667 nm fluorescence, artefact control for SMM compound annotation, primary screen (AID 1147).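 Further: signal reflects streptavidin binding to arrayed compounds as a control protein.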 As to conditions: higher = more signal.
Chain of Streptavidin (Streptomyces avidinii) (P22629 whole entry, looked up): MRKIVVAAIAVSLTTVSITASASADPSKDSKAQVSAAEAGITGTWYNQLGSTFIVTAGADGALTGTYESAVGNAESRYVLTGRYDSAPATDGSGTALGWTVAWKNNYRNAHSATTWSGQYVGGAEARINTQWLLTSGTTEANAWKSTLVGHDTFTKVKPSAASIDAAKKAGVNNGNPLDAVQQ
Assay [7] in a line: probe aInhba binding on compound microarray – biochemical, small-molecule microarray, 635/667 nm fluorescence, primary screen (AID 1148).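 Further: score merges 667nm spot fluorescence with signal-to-noise for antibody binding to printed compounds.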 The following applies: higher = more signal.
In assay [8] the target is Torsin-1A (Homo sapiens) (UniProt O14656). Briefly: TOR1A wild-type binding on microarray – cell lysate, small-molecule microarray, lysate, 635/667 nm, primary screen (AID 1149). The following applies: COS7 hTOR1A-WT lysate, 635 nm fluorescence, higher = more signal.
Chain of Torsin-1A (Homo sapiens) (O14656 whole entry, looked up): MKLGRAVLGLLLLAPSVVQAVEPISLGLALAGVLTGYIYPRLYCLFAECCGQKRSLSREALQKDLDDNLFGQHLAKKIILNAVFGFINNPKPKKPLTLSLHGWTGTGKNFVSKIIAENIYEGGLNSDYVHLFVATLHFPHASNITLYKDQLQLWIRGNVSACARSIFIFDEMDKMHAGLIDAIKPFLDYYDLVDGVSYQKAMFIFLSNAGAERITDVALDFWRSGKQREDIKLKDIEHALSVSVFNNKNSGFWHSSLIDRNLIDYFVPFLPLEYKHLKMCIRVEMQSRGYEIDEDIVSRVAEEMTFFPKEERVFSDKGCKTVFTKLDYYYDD
Assay [9] shares this target. Briefly: torsin A mutant lysate binding on microarrays – cell lysate, small-molecule microarray, COS7 lysate, 635/667 nm fluorescence, primary screen (AID 1150).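 Further: score pools 667 nm emission and signal to noise measuring lysate protein binding.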 As to conditions: COS7 hTOR1A mutant lysate, 635 nm fluorescence, higher = more signal.
Assay [10] deals with Sonic hedgehog protein (Shh). Briefly: Sonic hedgehog microarray binding compounds – biochemical, small-molecule microarray, 635/667 nm fluorescence, primary screen (AID 1151).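 Further: Shh protein binding to compounds spotted on small-molecule microarray slides; score combines spot fluorescence intensity with signal-to-noise across triplicate slides.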 The following applies: 635 nm fluorescence, higher = more signal.

With `COc1ccc(NC(=O)O[C@H]2[C@H](OC(=O)Nc3ccccc3)[C@@H](OC(=O)Nc3ccccc3)[C@@H](OC)O[C@@H]2CO)cc1`, the composite z-score was found to be 1.48 in assay [1]; 0.0017 in [6]; 0.0342 in assay [7]; 0.66 in the assay with Torsin-1A (Homo sapiens) [8]; 1.26 with Torsin-1A (Homo sapiens) [9]; 1.17 in assay [10]. Also, the z-score was -4.91 (inactive) in assay [2], -1.81 (inactive) in assay [3], 0.895 (inactive) in assay [4] and -1.52 (inactive) in assay [5].

In the case of `O=C1c2ccccc2[C@](Cc2ccccc2I)(C(=O)NCC(F)(F)F)[C@H](c2ccc(CO)cc2)N1C1CCCCC1`, the composite z-score turned out to be 0.2 in assay [1]; 1.1 in assay [6]; 0.029 in assay [7]; 0.365 with Torsin-1A (Homo sapiens) [8]; 0.936 with Torsin-1A (Homo sapiens) [9]; 0.176 in assay [10]. Moreover, the z-score is -0.772 (inactive) in assay [2], 1.01 (inactive) in assay [3], 0.324 (inactive) in assay [4] and 2.63 (inactive) in [5].

As for `C=CCC(OC(C)=O)[C@@H]1[C@@H](N(Cc2cc3ccccc3o2)C(=O)Cc2ccc(F)cc2)c2cc(OCCCO)ccc2N1C(=O)c1ccc2ccccc2c1` (stereo not given in full), the composite z-score was 0.117 in assay [1]; 0.0943 in assay [6]; -0.176 in assay [7]; -0.312 with Torsin-1A (Homo sapiens) [8]; 0.237 with Torsin-1A (Homo sapiens) [9]; 0.697 in [10]. The z-score is -0.008 (inactive) in assay [2], 0.101 (inactive) in [3], 2.6 (inactive) in assay [4] and 0.86 (inactive) in assay [5].

For `CC(=O)c1ccc(C(O)C2C=CC3C(=O)N(c4ccccc4)C(=O)C3N2Nc2ccc(C#N)cc2)cc1` (stereo not given), the composite z-score in assay [1] was -0.14; in assay [6] it was 1.14; in [7] it was 0.0422; with Torsin-1A (Homo sapiens) [8] it was -0.167; in the assay with Torsin-1A (Homo sapiens) [9], 0.261; in assay [10], -0.964. The z-score in assay [2] is 0.338 (inactive); in assay [3] it was -0.864 (inactive); in [4], 1.19 (inactive); in [5], 0.574 (inactive).

Take `C=C[C@@H](COC(C)=O)N(C(=O)OC(C)(C)C)S(=O)(=O)c1ccc(Br)cc1`: the composite z-score in assay [1] is 0.423; in assay [6] it was 0.802; in assay [7], -0.231; with Torsin-1A (Homo sapiens) [8], 0.814; in the assay with Torsin-1A (Homo sapiens) [9], 0.559; in [10] it was 2.16. Also, the z-score is -0.284 (inactive) in assay [2], 1.01 (inactive) in assay [3], 0.391 (inactive) in assay [4] and -0.739 (inactive) in assay [5].

For the molecule `Cn1cccc1C(O)C1C=CC2C(=O)NC(=O)C2N1Nc1ccc(Cl)cc1Cl` (stereo not given), the composite z-score in assay [1] was 0.0792; in assay [6], 1.37; in assay [7] it was 0.374; with Torsin-1A (Homo sapiens) [8] it was 0.887; with Torsin-1A (Homo sapiens) [9], 1.05; in [10] it was -0.269. Further, the z-score was -0.316 (inactive) in assay [2], -0.668 (inactive) in assay [3], 0.812 (inactive) in assay [4] and 2.09 (inactive) in assay [5].

With `C=CCNC(=O)[C@@H]1[C@H]2C(=O)O[C@H](c3ccccc3)[C@H](c3ccccc3)N2[C@H](c2ccc(O)cc2)[C@@]12C(=O)N(C(=O)OCCOC)c1ccc(C#CC3(O)CCCCCC3)cc12`, the composite z-score in assay [1] is -1.3; in assay [6], -1.23; in assay [7] it was -0.204; with Torsin-1A (Homo sapiens) [8] it was -1.68; with Torsin-1A (Homo sapiens) [9], -1.47; in assay [10], -0.382. Besides, the z-score is -1.16 (inactive) in assay [2], -0.53 (inactive) in [3], -1.28 (inactive) in assay [4] and 0.142 (inactive) in [5].

With `CN(C)C(=O)[C@@]1(Cc2ccccc2CN=[N+]=[N-])N=C(c2ccc(OCCCO)cc2)O[C@H]1c1ccccc1CN=[N+]=[N-]`, the composite z-score in [1] is 0.507; in assay [6] it was 1.1; in [7], 0.575; with Torsin-1A (Homo sapiens) [8] it was 0.0276; in the assay with Torsin-1A (Homo sapiens) [9], 0.767; in assay [10], -0.304. Further, the z-score in assay [2] was -3.14 (inactive); in [3] it was 0.427 (inactive); in assay [4] it was 2.69 (inactive); in assay [5] it was 0.517 (inactive).

In the case of `C=C(C)c1cc2c(c(CCCCCC)n1)[Si](C(C)C)(C(C)C)OC2`, the composite z-score in assay [1] was -0.712; in [6], -1.01; in assay [7], -0.159; with Torsin-1A (Homo sapiens) [8], -1.74; with Torsin-1A (Homo sapiens) [9] it was -1.05; in assay [10], -0.351. The z-score is -0.342 (inactive) in assay [2], 0.582 (inactive) in assay [3], 0.367 (inactive) in assay [4] and 0.0246 (inactive) in assay [5].

Regarding `COC(=O)C1=CC(CCCO)=CC(C2CC2)N(C)C=C1C(=O)OC` (stereo not given), the composite z-score in assay [1] was 0.0676; in assay [6], -0.326; in [7], -0.152; in the assay with Torsin-1A (Homo sapiens) [8], 0.564; with Torsin-1A (Homo sapiens) [9], 0.289; in assay [10] it was -0.526. The z-score in [2] was -2.82 (inactive); in [3], -1.59 (inactive); in assay [4], -0.581 (inactive); in assay [5] it was 0.214 (inactive).

As to `CC(C)C(CO)N1C(=O)[C@@H]2C3C(=O)OCCC/C=C\[C@H]3OC23C=CCN(C(C)(C)C)C(=O)[C@@H]13` (stereo not given in full), the composite z-score in [1] is -0.0407; in [6] it was -0.542; in [7], -0.231; in the assay with Torsin-1A (Homo sapiens) [8], 0.16; with Torsin-1A (Homo sapiens) [9], 0.3; in assay [10], 0.5. The z-score in assay [2] was -0.162 (inactive); in assay [3], 1.19 (inactive); in assay [4] it was -0.0778 (inactive); in [5] it was -0.205 (inactive).

Take `COC(=O)[C@@]1(Cc2ccc(OC)cc2)[C@H]2c3cc(C(=O)N(C)C)n(CCO)c3C[C@H]2CN1C(=O)c1ccccc1`: the composite z-score was 0.29 in [1]; 1.61 in [6]; 0.488 in assay [7]; 0.145 with Torsin-1A (Homo sapiens) [8]; 1.16 in the assay with Torsin-1A (Homo sapiens) [9]; -0.544 in assay [10]. The z-score in assay [2] was -0.0015 (inactive); in assay [3] it was 0.371 (inactive); in assay [4] it was -0.182 (inactive); in assay [5], 1.23 (inactive).

As for `C#CCN([C@@H](Cc1ccc(O)cc1)C(=O)OC)[C@@H](/C=C/C1CC1)[C@H](O)Cc1ccccc1`, the composite z-score in assay [1] is -0.595; in [6], -0.492; in assay [7], -0.128; with Torsin-1A (Homo sapiens) [8] it was -0.541; with Torsin-1A (Homo sapiens) [9] it was -0.12; in [10], 0.825. In addition, the z-score in assay [2] was -5.26 (inactive); in assay [3], 0.709 (inactive); in assay [4], 16.1 (active); in assay [5], 1.17 (inactive).
